Assay results as given in PubChem BioAssay AID1159580 (chemical genetic matrix, 2015).
The campaign covered roughly 5,500 compounds. About 2,000 (36%) were called active. Roughly 18% stayed inconclusive and do not appear here. Rule as the data show it: active = normalized growth mostly below about 0.91 (no sharp cut-off); inconclusive = no clear call, values can overlap the other calls; inactive = mostly above about 0.92. This is one part of the list.

Assay: chemical genetic growth profiling, strain panel (AID 1159580);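 also: tested at 20 µM; growth read once vehicle control cultures reached saturation at 30 °C; 1 = growth at the plate median or of vehicle wells; lower values mean less growth of the strain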
Conditions: growth OD

Measured: normalized growth

CCCCN1CCCCC1C(=O)Nc1c(C)cccc1C (configuration not stated)
inactive: S. cerevisiae deletion strains, locus YJR075W, strain HOC1, stronger effect = lower value 1 | S. cerevisiae deletion strains, locus YKL009W, strain mrt4, stronger effect = lower value 1.01 | S. cerevisiae deletion strains, locus YKL068W, stronger effect = lower value 0.991 | S. cerevisiae deletion strains, locus YKL085W, strain MDH1 (second series), stronger effect = lower value 1 | S. cerevisiae deletion strains, locus YKL085W, strain MDH1, stronger effect = lower value 1 | S. cerevisiae deletion strains, locus YKL160W, strain elf1, stronger effect = lower value 0.992 | S. cerevisiae deletion strains, locus YKL190W, strain CNB1, stronger effect = lower value 1.01 | S. cerevisiae deletion strains, locus YKR001C, strain vps1, stronger effect = lower value 1.01 | S. cerevisiae deletion strains, locus YKR026C, strain gcn3, stronger effect = lower value 0.997 | S. cerevisiae deletion strains, locus YKR091W, strain srl3, stronger effect = lower value 0.982 | S. cerevisiae deletion strains, locus YLL001W, strain dnm1, stronger effect = lower value 0.991 | S. cerevisiae deletion strains, locus YLL026W, stronger effect = lower value 0.998 | S. cerevisiae deletion strains, locus YLL041C, strain sdh2, stronger effect = lower value 0.991 | S. cerevisiae deletion strains, locus YLR027C, strain aat2, stronger effect = lower value 0.991 | S. cerevisiae deletion strains, locus YLR039C, strain RIC1, stronger effect = lower value 1.01 | S. cerevisiae deletion strains, locus YLR058C, strain SHM2, stronger effect = lower value 1.01 | S. cerevisiae deletion strains, locus YLR102C, strain apc9, stronger effect = lower value 0.994 | S. cerevisiae deletion strains, locus YLR113W, strain HOG1, stronger effect = lower value 0.991 | S. cerevisiae deletion strains, locus YLR221C, strain rsa3, stronger effect = lower value 0.996 | S. cerevisiae deletion strains, locus YLR258W, strain gsy2, stronger effect = lower value 0.992 | S. cerevisiae deletion strains, locus YLR262C, strain YPT6 (second series), stronger effect = lower value 0.998 | S. cerevisiae deletion strains, locus YLR262C, strain YPT6, stronger effect = lower value 1.06 | S. cerevisiae deletion strains, locus YLR268W, strain sec22, stronger effect = lower value 0.943 | S. cerevisiae deletion strains, locus YLR320W, strain mms22, stronger effect = lower value 1.01 | S. cerevisiae deletion strains, locus YLR330W, strain CHS5, stronger effect = lower value 1.01 | S. cerevisiae deletion strains, locus YLR342W, strain FKS1 (second series), stronger effect = lower value 1.03 | S. cerevisiae deletion strains, locus YLR342W, strain FKS1, stronger effect = lower value 0.973 | S. cerevisiae deletion strains, locus YLR357W, strain rsc2, stronger effect = lower value 0.982 | S. cerevisiae deletion strains, locus YLR370C, strain arc18, stronger effect = lower value 0.998 | S. cerevisiae deletion strains, locus YLR371W, strain rom2, stronger effect = lower value 0.99 | S. cerevisiae deletion strains, locus YLR384C, strain iki3, stronger effect = lower value 0.997 | S. cerevisiae deletion strains, locus YLR418C, strain cdc73, stronger effect = lower value 0.993 | S. cerevisiae deletion strains, locus YML016C, strain PPZ1, stronger effect = lower value 1.02 | S. cerevisiae deletion strains, locus YML032C, strain rad52, stronger effect = lower value 0.982 | S. cerevisiae deletion strains, locus YML120C, strain ndi1, stronger effect = lower value 0.973 | S. cerevisiae deletion strains, locus YML124C, strain tub3, stronger effect = lower value 0.993 | S. cerevisiae deletion strains, locus YMR058W, strain fet3, stronger effect = lower value 0.979 | S. cerevisiae deletion strains, locus YMR078C, strain ctf18, stronger effect = lower value 0.99 | S. cerevisiae deletion strains, locus YMR125W, strain sto1, stronger effect = lower value 0.982 | S. cerevisiae deletion strains, locus YMR129W, stronger effect = lower value 0.992 | S. cerevisiae deletion strains, locus YMR205C, strain PFK2, stronger effect = lower value 1.01 | S. cerevisiae deletion strains, locus YMR223W, strain ubp8, stronger effect = lower value 1.01 | S. cerevisiae deletion strains, locus YMR231W, strain pep5, stronger effect = lower value 0.996 | S. cerevisiae deletion strains, locus YMR263W, strain SAP30, stronger effect = lower value 1.01 | S. cerevisiae deletion strains, locus YMR307W, strain GAS1, stronger effect = lower value 1.05 | S. cerevisiae deletion strains, locus YNL067W, strain RPL9B, stronger effect = lower value 1.01 | S. cerevisiae deletion strains, locus YNL071W, strain lat1, stronger effect = lower value 0.984 | S. cerevisiae deletion strains, locus YNL128W, strain TEP1, stronger effect = lower value 1.02 | S. cerevisiae deletion strains, locus YNL153C, strain GIM3, stronger effect = lower value 1.01 | S. cerevisiae deletion strains, locus YNL183C, strain NPR1, stronger effect = lower value 0.948 | S. cerevisiae deletion strains, locus YNL209W, strain ssb2, stronger effect = lower value 0.976 | S. cerevisiae deletion strains, locus YNL233W, strain BNI4, stronger effect = lower value 1 | S. cerevisiae deletion strains, locus YNL248C, strain rpa49, stronger effect = lower value 0.959 | S. cerevisiae deletion strains, locus YNL250W, strain rad50, stronger effect = lower value 1 | S. cerevisiae deletion strains, locus YNL271C, strain bni1, stronger effect = lower value 0.985 | S. cerevisiae deletion strains, locus YNL298W, strain CLA4, stronger effect = lower value 1 | S. cerevisiae deletion strains, locus YNL307C, strain MCK1, stronger effect = lower value 0.993 | S. cerevisiae deletion strains, locus YNL322C, strain KRE1 (second series), stronger effect = lower value 0.986 | S. cerevisiae deletion strains, locus YNL322C, strain KRE1, stronger effect = lower value 1.01 | S. cerevisiae deletion strains, locus YNR049C, strain mso1, stronger effect = lower value 0.993 | S. cerevisiae deletion strains, locus YNR052C, strain pop2, stronger effect = lower value 0.99 | S. cerevisiae deletion strains, locus YOL006C, strain TOP1, stronger effect = lower value 1.02 | S. cerevisiae deletion strains, locus YOL012C, strain htz1 0.897 | S. cerevisiae deletion strains, locus YOL147C, strain pex11, stronger effect = lower value 0.987 | S. cerevisiae deletion strains, locus YOR001W, strain rrp6, stronger effect = lower value 0.991 | S. cerevisiae deletion strains, locus YOR061W, strain CKA2, stronger effect = lower value 1.02 | S. cerevisiae deletion strains, locus YOR069W, strain VPS5, stronger effect = lower value 1.01 | S. cerevisiae deletion strains, locus YOR070C, strain gyp1, stronger effect = lower value 0.996 | S. cerevisiae deletion strains, locus YOR080W, strain dia2, stronger effect = lower value 0.979 | S. cerevisiae deletion strains, locus YOR083W, strain WHI5, stronger effect = lower value 1 | S. cerevisiae deletion strains, locus YOR106W, strain vam3, stronger effect = lower value 0.969 | S. cerevisiae deletion strains, locus YOR136W, strain idh2, stronger effect = lower value 0.993 | S. cerevisiae deletion strains, locus YOR144C, strain elg1, stronger effect = lower value 0.993 | S. cerevisiae deletion strains, locus YOR184W, strain ser1, stronger effect = lower value 0.986 | S. cerevisiae deletion strains, locus YOR231W, strain MKK1, stronger effect = lower value 0.974 | S. cerevisiae deletion strains, locus YOR265W, strain rbl2, stronger effect = lower value 0.987 | S. cerevisiae deletion strains, locus YOR270C, strain vph1, stronger effect = lower value 0.985 | S. cerevisiae deletion strains, locus YOR290C, strain snf2, stronger effect = lower value 0.977 | S. cerevisiae deletion strains, locus YOR316C, strain cot1, stronger effect = lower value 0.989 | S. cerevisiae deletion strains, locus YPL051W, strain arl3, stronger effect = lower value 0.998 | S. cerevisiae deletion strains, locus YPL055C, strain LGE1, stronger effect = lower value 1.03 | S. cerevisiae deletion strains, locus YPL078C, strain atp4, stronger effect = lower value 0.978 | S. cerevisiae deletion strains, locus YPL106C, strain sse1, stronger effect = lower value 0.962 | S. cerevisiae deletion strains, locus YPL240C, strain hsp82, stronger effect = lower value 0.982 | S. cerevisiae deletion strains, locus YPL241C, strain CIN2, stronger effect = lower value 1.01 | S. cerevisiae deletion strains, locus YPL256C, strain CLN2, stronger effect = lower value 0.958 | S. cerevisiae deletion strains, locus YPR119W, strain clb2, stronger effect = lower value 0.987 | S. cerevisiae deletion strains, locus YPR141C, strain kar3, stronger effect = lower value 0.985 | S. cerevisiae deletion strains, locus YPR163C, strain tif3, stronger effect = lower value 0.992 | S. cerevisiae deletion strains, locus YPR167C, strain met16, stronger effect = lower value 0.991 | S. cerevisiae deletion strains, strain wtn01, stronger effect = lower value 0.98 | S. cerevisiae strains, strain wild type, stronger effect = lower value 1.02
